# Data from article PMC10668032, “Altered binding affinity of SIX1-Q177R correlates with enhanced WNT5A and WNT pathway effector expression in Wilms tumor”.
# In all, about 33,000 sequences were measured (“e-score”: median about -0.053, highest 2% from about 0.38 on). Shown is part of a subset that was picked to be rich in the highest values.
# Molecular target: T1, SIX1 homeodomain (reference allele) (human, UniProt Q15475 108-198)
# T1 sequence: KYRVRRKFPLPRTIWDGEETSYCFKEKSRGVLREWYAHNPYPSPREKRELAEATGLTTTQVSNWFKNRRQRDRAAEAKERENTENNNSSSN
# Experiment: universal protein binding microarray; Universal all-10-mer PBM (8x60K, AMADID 030236), 300 nM GST-tagged protein, Alexa Fluor 488 anti-GST; buffer, salt, pH and temperature not stated (as in Berger); high values mean tight binding
# Conditions: protein: ivt; tags: N-terminal GST; dsDNA, one strand shown
# How it was run: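 Homeodomains carrying a GST tag were produced by in vitro transcription/translation, then quantified by anti-GST western blot against a recombinant GST standard curve. Duplicate applications at 300 nM final concentration were made to universal 'all 10-mer' protein binding microarrays in 8×60K format. The Universal PBM Analysis Suite was used to express binding as 8-mer E-scores.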
row,Sequence,binding signal [E-score]
1,ATCCGGAG,0.299 ± 0.0152
2,ATATATCC,0.438 ± 0.0246
3,CTATCAGC,0.202 ± 0.00952
4,ATATCCCC,0.457 ± 0.00651
5,TATCAACA,0.399 ± 0.0298
6,ATACCCAT,0.393 ± 0.00746
7,GATCAAAA,0.234 ± 0.0678
8,CGAGGGTA,0.159 ± 0.0143
9,GATATATC,0.441 ± 0.0284
10,GGGATCTA,0.272 ± 0.0387
11,GGGTATCA,0.4971 ± 0.0012
12,GTGATCAA,0.236 ± 0.0408
13,ATCCCCAT,0.295 ± 0.0355
14,GGATATAA,0.352 ± 0.0244
15,ATCGAGAC,0.217 ± 0.013
16,ACTGGGAT,0.239 ± 0.0081
17,ATACTGAG,0.286 ± 0.0205
18,GATCAAGC,0.312 ± 0.00728
19,ATCATCAA,0.199 ± 0.0117
20,ATGATCTG,0.355 ± 0.0221
21,ATACAGGG,0.295 ± 0.0454
22,CTAGTGTA,0.189 ± 0.0116
23,AGATCAAG,0.232 ± 0.0888
24,CACCCCAC,0.263 ± 0.128
25,CCGGAGAC,0.184 ± 0.00939

row,Sequence,binding signal [E-score]
1,ATATGAGC,0.208 ± 0.0956
2,ATACTTGC,0.215 ± 0.0473
3,ATACTATA,0.371 ± 0.0468
4,AATGATCT,0.369 ± 0.0567
5,GATAGTTA,0.153 ± 0.035
6,ACATATCT,0.233 ± 0.09
7,TAGATACA,0.25 ± 0.019
8,CGATACCC,0.4916 ± 0.00317
9,ACAGGATC,0.283 ± 0.00359
10,AAGCGATC,0.239 ± 0.00546
11,ATACGTAT,0.421 ± 0.00632
12,AGATCGGA,0.255 ± 0.00445
13,CATGATCC,0.394 ± 0.00778
14,CTCATCTC,0.158 ± 0.0133
15,ATCCGGGG,0.418 ± 0.0155
16,CGGATAGA,0.355 ± 0.012
17,TATGATCA,0.25 ± 0.0234
18,AATCCGAG,0.237 ± 0.07
19,CCACGATA,0.324 ± 0.0401
20,GCGGTATA,0.3752 ± 0.00298
21,ACTATCCT,0.318 ± 0.0157
22,ATCACGCA,0.203 ± 0.00725
23,GTATTAGA,0.237 ± 0.0563
24,GTGTCACA,0.375 ± 0.0203
25,CATATCAG,0.436 ± 0.0183

row,Sequence,binding signal [E-score]
1,ACCATACC,0.154 ± 0.0389
2,CCCCTTCC,0.164 ± 0.0967
3,AGATCACG,0.306 ± 0.0143
4,GCAGTATA,0.205 ± 0.0152
5,CTGGGATA,0.266 ± 0.0214
6,AGCAATAC,0.298 ± 0.00343
7,ATCGTTGC,0.202 ± 0.04
8,GAGATCTC,0.292 ± 0.0824
9,GAACGATA,0.383 ± 0.0174
10,CTTATCCA,0.186 ± 0.0114
11,CCGATATA,0.333 ± 0.0187
12,ATATCCTG,0.394 ± 0.0206
13,GTATTACA,0.227 ± 0.0055
14,GACACCCC,0.436 ± 0.0137
15,CGATCATC,0.3167 ± 0.00296
16,GTGTATGA,0.17 ± 0.0805
17,CTATGATC,0.302 ± 0.0116
18,AAGGGTGA,0.21 ± 0.0127
19,CTTCGATC,0.152 ± 0.112
20,GTCTCGTA,0.172 ± 0.0154
21,ATCTGGCC,0.181 ± 0.0229
22,ATCTTCCC,0.174 ± 0.0102
23,CTACACCA,0.312 ± 0.0106
24,CGAGTATA,0.29 ± 0.0819
25,ATATATCG,0.372 ± 0.0566

row,Sequence,binding signal [E-score]
1,GCTCATCC,0.219 ± 0.00236
2,CCATATAC,0.29 ± 0.00643
3,CCAGATCA,0.39 ± 0.0106
4,CGGCGATC,0.302 ± 0.0621
5,ACCCGGGA,0.311 ± 0.0112
6,AACGATCT,0.176 ± 0.00697
7,AGGTATAA,0.242 ± 0.0818
8,ATCGGGTG,0.32 ± 0.0738
9,CCATACAC,0.174 ± 0.121
10,ATATGAGG,0.156 ± 0.0225
11,ATATCCAA,0.358 ± 0.01
12,CGGATATA,0.422 ± 0.00574
13,AGGGGATA,0.425 ± 0.000834
14,CCGATACA,0.355 ± 0.0604
15,ATCATGAG,0.23 ± 0.0357
16,GCATACAC,0.155 ± 0.0339
17,GGGGTAGA,0.158 ± 0.0407
18,ATACTAGG,0.275 ± 0.02
19,GATCGAGC,0.218 ± 0.00887
20,CCGATCGA,0.264 ± 0.0353
21,ATCATACA,0.306 ± 0.0152
22,ATATTCCC,0.305 ± 0.0527
23,CCTTGATA,0.317 ± 0.0459
24,GATATTAC,0.319 ± 0.0605
25,AGAGATAT,0.335 ± 0.0776

row,Sequence,binding signal [E-score]
1,AATACTAT,0.278 ± 0.0809
2,CCAGATCG,0.292 ± 0.0492
3,CCGGATAC,0.4414 ± 0.00339
4,ATACATTA,0.223 ± 0.0139
5,CCGGGAGA,0.177 ± 0.081
6,AGCGATCG,0.211 ± 0.0392
7,ACACCCAC,0.221 ± 0.0764
8,AGTATATC,0.383 ± 0.0642
9,ATATCGGG,0.4018 ± 0.00171
10,AGGTGTAT,0.377 ± 0.0149
11,AGTTAATC,0.182 ± 0.0377
12,CTATCGTC,0.163 ± 0.0581
13,GGGATCAA,0.386 ± 0.0187
14,ATACGTCA,0.196 ± 0.0392
15,GGTATATA,0.384 ± 0.0217
16,AGACCATA,0.19 ± 0.0814
17,TGTATCAA,0.41 ± 0.0207
18,ATCAGGGC,0.178 ± 0.0395
19,GACCCGGC,0.183 ± 0.012
20,CGGGCTCA,0.2 ± 0.0586
21,CGGATAGC,0.382 ± 0.00849
22,CGGGTATA,0.365 ± 0.00269
23,CTGATCCC,0.416 ± 0.02
24,TAATACCA,0.37 ± 0.0315
25,ATATCGAA,0.393 ± 0.0367

row,Sequence,binding signal [E-score]
1,ATACCGCC,0.418 ± 0.0211
2,AGATCCCT,0.292 ± 0.00813
3,ACTGACAC,0.335 ± 0.01
4,GATCTTAC,0.275 ± 0.0138
5,ATTGTATC,0.367 ± 0.0214
6,ATAAGTAT,0.235 ± 0.0716
7,ACACCTGT,0.277 ± 0.00124
8,ATGATACG,0.48 ± 0.01
9,TACACCCA,0.341 ± 0.0149
10,TATCTAGA,0.189 ± 0.00564
11,CGTATCTA,0.349 ± 0.0276
12,GCAAGATA,0.17 ± 0.0455
13,ATATCTGC,0.346 ± 0.0315
14,ATCCGTAG,0.225 ± 0.00492
15,ATATGGAC,0.173 ± 0.0129
16,CGTCTCAC,0.254 ± 0.0158
17,CAAGGATC,0.351 ± 0.0137
18,CAGGATCC,0.354 ± 0.0257
19,ACTCGGGG,0.212 ± 0.0491
20,AAAGGATC,0.279 ± 0.0681
21,GATCAATC,0.366 ± 0.0109
22,CCTGGATC,0.251 ± 0.0575
23,CGTAATCC,0.276 ± 0.00776
24,ACCCTATC,0.346 ± 0.0051
25,ACGTCTCA,0.322 ± 0.0324

row,Sequence,binding signal [E-score]
1,ATAGGGGA,0.287 ± 0.00909
2,CATATCTC,0.342 ± 0.0177
3,ACACCAGC,0.211 ± 0.0357
4,ATACCTAC,0.385 ± 0.0317
5,AACATATC,0.378 ± 0.0821
6,GATCGGGA,0.314 ± 0.0357
7,ACCGGGAT,0.313 ± 0.0258
8,AACCGAGA,0.162 ± 0.046
9,GATCTGCA,0.258 ± 0.0208
10,GATAGCGA,0.251 ± 0.00148
11,ATCAAGCA,0.174 ± 0.047
12,TCGTATAA,0.194 ± 0.0979
13,ACACGATA,0.384 ± 0.0253
14,ATCCGGCC,0.316 ± 0.022
15,AGAGTGAT,0.268 ± 0.0506
16,CGATATAA,0.243 ± 0.0501
17,CAGATCGA,0.277 ± 0.0349
18,TGACCCCA,0.198 ± 0.0237
19,AATTATAC,0.165 ± 0.066
20,CCTGAGAC,0.168 ± 0.0173
21,CTGATATC,0.465 ± 0.0148
22,ACCGAGAT,0.26507 ± 0.000212
23,ACTATCGA,0.263 ± 0.00274
24,ATACGATC,0.388 ± 0.00595
25,CTTAGATC,0.158 ± 0.00598

row,Sequence,binding signal [E-score]
1,AATACCGC,0.386 ± 0.0176
2,ATCATTGA,0.2801 ± 0.000297
3,ATTAAACC,0.174 ± 0.0609
4,CGCTATAC,0.254 ± 0.0251
5,TAGGATCA,0.409 ± 0.017
6,CAACACCC,0.24 ± 0.00973
7,CCCATCTC,0.292 ± 0.0209
8,GATGATGA,0.189 ± 0.0213
9,GGTGTAAC,0.309 ± 0.00742
10,ACGGATTC,0.187 ± 0.0297
11,CTGTATCC,0.387 ± 0.0293
12,ATCTCTTG,0.224 ± 0.039
13,ATCATATC,0.425 ± 0.033
14,GGAGATCC,0.374 ± 0.0453
15,ACGGGATC,0.342 ± 0.0556
16,ACACGGCT,0.2 ± 0.00761
17,ACACCTTA,0.238 ± 0.0937
18,TATCGATA,0.342 ± 0.0612
19,GGTGTTAA,0.301 ± 0.0173
20,AGATCCGA,0.276 ± 0.0275
21,GCATAATA,0.187
22,AGCCGGAT,0.382 ± 0.0208
23,GATCACCC,0.407 ± 0.0371
24,AGTGATAG,0.32 ± 0.0815
25,ATCACTTC,0.3 ± 0.0422

row,Sequence,binding signal [E-score]
1,ACACCAAA,0.263 ± 0.0137
2,AGATACCC,0.4684 ± 0.00214
3,ATTCCGTG,0.156 ± 0.0528
4,GATGCGGA,0.199 ± 0.0357
5,ATCCCCCA,0.392 ± 0.0226
6,CGGATATC,0.473 ± 0.0121
7,CATACAGA,0.196 ± 0.0391
8,AGGATCGG,0.32 ± 0.0208
9,AAGGATAA,0.167 ± 0.034
10,ATACGAGG,0.232 ± 0.0433
11,ATCATATG,0.281 ± 0.0284
12,CGGGACAC,0.153 ± 0.0127
13,ATCGTGAG,0.26 ± 0.00974
14,CATATTAA,0.175 ± 0.121
15,GATCAGAC,0.249 ± 0.0505
16,ACGGTATA,0.309 ± 0.0298
17,AGTGTATA,0.291 ± 0.0334
18,ATACGCCC,0.275 ± 0.0117
19,AGGATAAA,0.16 ± 0.041
